The nature of test [1]: NCI Yeast Anticancer Drug Screen. Data for the rad50 strain (AID 155).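 Further: 0% = growth of vehicle-only cultures of the same strain.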 The following applies: S. cerevisiae rad50 strain growth inhibition, stronger effect = higher value. A digest of the protocol: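 Cells are treated with compound, grown, and their growth is then scored against vehicle-only cultures of the same repair-deficient yeast strain.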
The nature of test [2]: NCI Yeast Anticancer Drug Screen. Data for the mec2-1 strain (AID 157). The following applies: S. cerevisiae mec2-1 strain, stronger effect = higher value. The method, boiled down: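 Using mec2-1 yeast: add compound, measure growth, express inhibition versus vehicle-treated cultures.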
A short description of test [3]: NCI Yeast Anticancer Drug Screen. Data for the sgs1 mgt1 strain (AID 161).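 Further: 0% = growth of cultures given vehicle only.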 As to conditions: S. cerevisiae sgs1 mgt1 strain, stronger effect = higher value. The method, boiled down: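 Compounds are added to genetically altered yeast, and growth is compared with cultures given vehicle alone to give percent inhibition.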
A short description of test [4]: NCI Yeast Anticancer Drug Screen. Data for the cln2 rad14 strain (AID 165).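 Further: 0% = growth equal to vehicle treated cultures.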 The following applies: S. cerevisiae cln2 rad14 strain, stronger effect = higher value. A digest of the protocol:
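Yeast strain cln2 rad14, bearing defects in cell cycle control and DNA repair, serves as the test system; values reflect growth inhibition compared with vehicle.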

Test [5] in a line: NCI Yeast Anticancer Drug Screen. Data for the bub3 strain (AID 167). The following applies: S. cerevisiae bub3 mutant strain, stronger effect = higher value. A digest of the protocol: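 Part of a panel of yeast mutants defective in DNA damage repair or cell cycle regulation. Each strain is grown with compound, and inhibition is calculated relative to solvent-treated cultures.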
A short description of test [6]: NCI Yeast Anticancer Drug Screen. Data for the mlh1 rad18 strain (AID 175). As to conditions: S. cerevisiae mlh1 rad18 strain growth inhibition, stronger effect = higher value. The method, boiled down:
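Steps: expose repair-defective yeast to compound; measure growth; express inhibition against vehicle-treated controls.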

Where [7] appears, read: at 5.0 µM (retest, dose inferred, filed as 0.5).
Where [8] appears, read: at 50.0 µM (retest, dose inferred, filed as 5.0).

This is part of a sample that, as a whole, favours compounds with a hit. Of some 79,000 tested, about 15% had one in any assay. Unmarked numbers belong to inactive results. Active and inactive are the calls of the source. No stated cut-off is given here; in the data, active means growth inhibition above about 70%; inactive means the rest.

With `COC(=O)CCCC(=O)NC1=C(Nc2ccccc2)C(=O)c2ccccc2C1=O`, the growth inhibition in test [1] (setting [7]) was 27%; in test [1] (setting [8]) it was 72% (active); in test [1] (at 50.0 µM), 45.5%; in test [2] (setting [7]) it was 15%; in test [2] (setting [8]) it was 41%; in test [2] (at 50.0 µM), 14.5%. For the same molecule, the growth inhibition is 22% in test [3] (setting [7]); 50% in test [3] (setting [8]); 52.2% in test [3] (at 50.0 µM); 15% in test [4] (setting [7]); 24% in test [4] (setting [8]); 38.6% in test [4] (at 50.0 µM). The growth inhibition in test [5] (setting [7]) was 33%; in test [5] (setting [8]), 67%; in test [5] (at 50.0 µM), 61%; in test [6] (setting [7]), 23%; in test [6] (setting [8]), 60%; in test [6] (at 50.0 µM), 16.3%.
For `CC1([N+](=O)[O-])C(=O)C2(N3CCCCC3)CCCC2C1c1ccccc1` (configuration not stated), the growth inhibition was 3% in test [1] (setting [7]); 10% in test [1] (setting [8]); 15.5% in test [1] (at 50.0 µM); 3% in test [2] (setting [7]); 21% in test [2] (setting [8]); 8.6% in test [2] (at 50.0 µM). Besides, the growth inhibition in test [3] (setting [7]) was 6%; in test [3] (setting [8]) it was 8%; in test [3] (at 50.0 µM), 19%; in test [4] (setting [7]) it was 5%; in test [4] (setting [8]), -1%; in test [4] (at 50.0 µM), 36.2%. The growth inhibition in test [5] (setting [7]) is 1%; in test [5] (setting [8]), 13%; in test [5] (at 50.0 µM), 12%; in test [6] (setting [7]) it was 1%; in test [6] (setting [8]), 20%; in test [6] (at 50.0 µM) it was 16.5%.
For `Cc1cc(N(CCOS(C)(=O)=O)CCOS(C)(=O)=O)ccc1C=Nc1cc(Br)c(O)c(Br)c1`, the growth inhibition in test [1] (setting [7]) was 4%; in test [1] (setting [8]), 71% (active); in test [1] (at 50.0 µM), 82.5% (active); in test [2] (setting [7]), -93%; in test [2] (setting [8]), 63%; in test [2] (at 50.0 µM), 72.6% (active). Moreover, the growth inhibition in test [3] (setting [7]) was 2%; in test [3] (setting [8]), 53%; in test [3] (at 50.0 µM), 84.2% (active); in test [4] (setting [7]), 4%; in test [4] (setting [8]), 43%; in test [4] (at 50.0 µM) it was 50.4%. For the same molecule, the growth inhibition was 2% in test [5] (setting [7]); 24% in test [5] (setting [8]); 21.1% in test [5] (at 50.0 µM); 22% in test [6] (setting [7]); 91% (active) in test [6] (setting [8]); 95.8% (active) in test [6] (at 50.0 µM).
Take `CCOc1ccc2c(c1)[n+]([O-])c(S(=O)(=O)c1ccc(C)cc1)c(N)[n+]2[O-]`: the growth inhibition in test [1] (setting [7]) was -5%; in test [1] (setting [8]), 63%; in test [1] (at 50.0 µM), 91.2% (active); in test [2] (setting [7]) it was 18%; in test [2] (setting [8]), 77% (active); in test [2] (at 50.0 µM) it was 48.3%. For the same molecule, the growth inhibition in test [3] (setting [7]) was 30%; in test [3] (setting [8]) it was 88% (active); in test [3] (at 50.0 µM) it was 90.8% (active); in test [4] (setting [7]) it was 13%; in test [4] (setting [8]) it was 55%; in test [4] (at 50.0 µM), 90.3% (active). The growth inhibition in test [5] (setting [7]) is 37%; in test [5] (setting [8]), 97% (active); in test [5] (at 50.0 µM) it was 93.3% (active); in test [6] (setting [7]), 20%; in test [6] (setting [8]), 85% (active); in test [6] (at 50.0 µM), 94.2% (active).
`NC(=O)Nc1cc(=O)[nH]c(=S)[nH]1`: the growth inhibition in test [1] (setting [7]) was -2%; in test [1] (setting [8]) it was -2%; in test [1] (at 50.0 µM), 6.9%; in test [2] (setting [7]), 4%; in test [2] (setting [8]) it was -1%; in test [2] (at 50.0 µM) it was 8.65%. The growth inhibition in test [3] (setting [7]) is 0%; in test [3] (setting [8]), 0%; in test [3] (at 50.0 µM), -9.9%; in test [4] (setting [7]), -1%; in test [4] (setting [8]), -5%; in test [4] (at 50.0 µM) it was 5.05%. Also, the growth inhibition was -1% in test [5] (setting [7]); -4% in test [5] (setting [8]); 42.4% in test [5] (at 50.0 µM); -3% in test [6] (setting [7]); -2% in test [6] (setting [8]); -23.1% in test [6] (at 50.0 µM).
`CCCCCCCCCCCCCC(=O)OCCCC1CCCO1` (configuration not stated): the growth inhibition is -2% in test [1] (setting [7]); -2% in test [1] (setting [8]); 8.55% in test [1] (at 50.0 µM); -2% in test [2] (setting [7]); 2% in test [2] (setting [8]); -13.8% in test [2] (at 50.0 µM). In addition, the growth inhibition in test [3] (setting [7]) is -1%; in test [3] (setting [8]), 4%; in test [3] (at 50.0 µM), 13.2%; in test [4] (setting [7]), 7%; in test [4] (setting [8]), 7%; in test [4] (at 50.0 µM), 53.6%. Moreover, the growth inhibition was -2% in test [5] (setting [7]); -3% in test [5] (setting [8]); 11.3% in test [5] (at 50.0 µM); 11% in test [6] (setting [7]); 0% in test [6] (setting [8]); -38.2% in test [6] (at 50.0 µM).
With `C[N+]1(c2ccccc2)C=C(c2ccccc2)SC1=S` (configuration not stated), the growth inhibition is 7% in test [1] (setting [7]); 86% (active) in test [1] (setting [8]); 67.8% in test [1] (at 50.0 µM); 25% in test [2] (setting [7]); 68% in test [2] (setting [8]); 20.6% in test [2] (at 50.0 µM). Further, the growth inhibition in test [3] (setting [7]) was -8%; in test [3] (setting [8]) it was 36%; in test [3] (at 50.0 µM) it was 60.5%; in test [4] (setting [7]), 1%; in test [4] (setting [8]) it was 10%; in test [4] (at 50.0 µM), 23.4%. The growth inhibition in test [5] (setting [7]) is 13%; in test [5] (setting [8]) it was 67%; in test [5] (at 50.0 µM), 54.8%; in test [6] (setting [7]), 12%; in test [6] (setting [8]), 75% (active); in test [6] (at 50.0 µM), 74.8% (active).
For `NC(CSC1(c2ccc(Cl)cc2)c2ccccc2-c2ccccc21)C(=O)O` (configuration not stated), the growth inhibition in test [1] (setting [7]) was 16%; in test [1] (setting [8]), 68%; in test [1] (at 50.0 µM) it was 68%; in test [2] (setting [7]), 8%; in test [2] (setting [8]) it was 51%; in test [2] (at 50.0 µM) it was 61.9%. Also, the growth inhibition in test [3] (setting [7]) is -1%; in test [3] (setting [8]), 22%; in test [3] (at 50.0 µM), 35.1%; in test [4] (setting [7]), -15%; in test [4] (setting [8]), 59%; in test [4] (at 50.0 µM), 43.8%. Moreover, the growth inhibition is 1% in test [5] (setting [7]); 44% in test [5] (setting [8]); 91.2% (active) in test [5] (at 50.0 µM); -2% in test [6] (setting [7]); 55% in test [6] (setting [8]); 74.8% (active) in test [6] (at 50.0 µM).
In the case of `CCC(c1ccc(OC)cc1)C(CC)c1ccc(O)c(CN(C)C)c1` (configuration not stated), the growth inhibition is -2% in test [1] (setting [7]); 39% in test [1] (setting [8]); 60.1% in test [1] (at 50.0 µM); 0% in test [2] (setting [7]); 38% in test [2] (setting [8]); 27.1% in test [2] (at 50.0 µM). The growth inhibition in test [3] (setting [7]) is -4%; in test [3] (setting [8]), 86% (active); in test [3] (at 50.0 µM) it was 72.9% (active); in test [4] (setting [7]), -1%; in test [4] (setting [8]), 41%; in test [4] (at 50.0 µM), 38.3%. In addition, the growth inhibition was 4% in test [5] (setting [7]); 50% in test [5] (setting [8]); 49% in test [5] (at 50.0 µM); 3% in test [6] (setting [7]); 84% (active) in test [6] (setting [8]); 83.5% (active) in test [6] (at 50.0 µM).

Source of the values: PubChem BioAssay (NCI).
